High-throughput results: PubChem BioAssay, National Center for Advancing Translational Sciences (NCATS)
Compounds with a hit are over-represented: about 8% of the library has one in this group of screens.
MCF10A rereplic – inducers of DNA re-replication in MCF 10A breast cells; MCF 10A DNA re-replication, Hoechst nuclear intensity, 48 h; Potency, µM (highest dose often 46.1 µM), most hits filed as activators; actives 2.9% (n = 350,000); note: nearly all actives have a fitted effect of over 50% in size
HT1080 IDH1KD tx – toxicity to HT-1080 IDH1 knockdown cells (counter line); Potency, µM (top dose mostly 46.1 µM), usual class: cytotoxic; actives 2% (n = 360,000); AID 686971; HT-1080 IDH1 knockdown viability, ATP luminescence, 48 h
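HT-1080-IDH1KD cells (IDH1 knocked down), 750/well in RPMI with 5% FBS, treated with compound 48 h at 37 degrees C. Viability by CellTiter-Glo luminescence, normalised to DMSO and no-cell wells; concentration-response curves classed.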
HT1080NT lethal – kills 2HG-producing HT-1080-NT fibrosarcoma cells. HT-1080-NT fibrosarcoma viability, CellTiter-Glo ATP luminescence, 48 h. Potency, µM (series often up to 46.1 µM), usual class: cytotoxic. actives 1.6% (n = 360,000). AID 686970;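 note: NT is the 2HG producing partner of a matched IDH1 knockdown line; nearly all actives have a fitted effect of over 55% in size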
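Toxicity toward the 2HG-producing NT line was scored as %Activity, normalised to DMSO and no-cell wells, from CellTiter-Glo luminescence after 48 hours' treatment.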
KB-3-1 cytotox – kills parental KB-3-1 adenocarcinoma cells; KB-3-1 viability, CellTiter-Glo ATP luminescence, 72 h; Potency, µM (doses to about 46.1 µM), hits mostly cytotoxic; actives 1.4% (n = 400,000); AID 1347075; note: nearly all actives have a fitted effect of over 60% in size
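Multi-concentration cytotoxicity screen in KB-3-1 cells grown in DMEM lacking phenol red with 10% FBS. After 72 h at 37 °C with compound, ATP-dependent luminescence was recorded.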
KB-V1 cytotox – KB-V1 MDR subline cytotoxicity; KB-V1 MDR cells viability, CellTiter-Glo, 72 h; Potency, µM (doses to about 46.1 µM), most hits filed as cytotoxic; actives 3.4% (n = 400,000); note: nearly all actives have a fitted effect of over 60% in size
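In this primary screen, KB-V1 cells overexpressing P-gp are incubated with library compounds (lowest to highest concentration) for 72 h at 37 degrees C before a luminescent ATP viability read.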
SW480 rereplic – DNA re-replication induction in SW480 cells; Potency, µM (series often up to 46.1 µM), hits mostly activators; actives 1.8% (n = 340,000); SW480 DNA re-replication, Hoechst DNA content imaging, 48 h; AID 624297; note: nearly all actives have a fitted effect of over 55% in size
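Readout is total intensity of Hoechst-stained nuclei, excited at 405 nm and collected at 500-530 nm. Compound treatment lasted 48 hr at 37 C in 5% CO2 before staining.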
Numbers stand for hits; – = inactive; ? = inconclusive; · = no result shown; ! = not active in a repeat. Calls come from the whole dose curve; as a rule, active = well fitted curve in the direction sought with a large enough effect; inconclusive = small, poorly fitted or top-dose-only effect, or another doubt; inactive = no such curve, though single readings can be large; an effect the other way counts as inactive or inconclusive.

SMILES | MCF10A rereplic | HT1080 IDH1KD tx | HT1080NT lethal | KB-3-1 cytotox | KB-V1 cytotox | SW480 rereplic
Cc1onc(-c2ccccc2)c1C(=O)OCc1nnc(-c2ccc([N+](=O)[O-])cc2)o1 | – | – | – | – | 15µM | –
O=C(COc1ccc2cc(Br)ccc2c1Br)N1CCOCC1 | – | ? | – | ? | – | ?
COC(=O)c1ccc(CSC2=NCCS2)cc1 | – | – | – | – | – | –
Cc1nn(-c2ccccc2)c(C)c1/C=N/NC(=O)c1cc(C23CC4CC(CC(C4)C2)C3)[nH]n1 | 2.6µM | ? | ? | ? | ? | –
NC[C@@H]1O[C@H](O[C@@H]2[C@H](O[C@@H]3O[C@H](CO)[C@@H](O)[C@@H]3O)[C@@H](O)[C@@H](N)C[C@H]2N)[C@@H](N)[C@H](O)[C@@H]1O | – | · | · | · | · | –
CCCOc1ccc(C(=O)N2CC3(CC(c4cccc(NC(=O)[C@@H]5CCC(=O)N5)c4)=NO3)C[C@H]2C(=O)NC2(C(N)=O)CC2)cc1 (some centres not stated) | – | – | – | – | ? | –
Cc1ccn2c(Nc3ccc4c(c3)OCO4)c(-c3ccc(Cl)cc3)nc2c1 | · | · | · | – | – | ·
Cc1ccn2c(Nc3ccccc3C)c(-c3ccncc3)nc2c1 | – | – | – | – | 23µM! | ?
COC(=O)C1CCN(C(=O)COC(=O)c2oc3ccccc3c2C)CC1 | ? | – | – | – | – | ?
O=C(/C=C/c1cn(-c2ccccc2)nc1-c1cccnc1)NCCN1CCOCC1 | – | – | – | – | – | –
CC[C@@]1(O)CC2CN(CCc3c([nH]c4ccccc34)[C@](C(=O)OC)(c3cc4c(cc3OC)N(C)C3[C@@](O)(C(=O)OC)C(OC(C)=O)[C@]5(CC)C=CCN6CC[C@@]43C65)C2)C1 (some centres not stated) | ? | · | · | · | · | 0.668µM
Cc1cc(C)c2cc(CN(CC3CCCO3)S(=O)(=O)c3ccc4c(c3)OCCO4)c(=O)[nH]c2c1 (configuration not stated) | – | – | – | – | 16µM | –
CN(C)CCCn1c(=S)[nH]c2ccccc2c1=O | – | – | – | – | – | –
O=C(CCC(=O)OCC(=O)c1ccc(Br)cc1)NC1CCCCC1 | – | – | – | – | – | –
Cc1ccc2c(c1)C1(OCCCO1)C(=O)N2CC#N | – | – | – | – | – | –
Cc1ccnc(N2CCCC(C(=O)Nc3nnc(C)s3)C2)n1 (configuration not stated) | – | – | – | – | – | –
COc1cccc(C2=CC(c3ccccc3)n3nnnc3N2)c1 (configuration not stated) | – | ? | 7.9µM | ? | 6.5µM | –
Cc1nc2ccc(NC(=S)N3CCCC3)cc2nc1C | 0.73µM | – | – | – | – | –
COc1cc2c(cc1OC)CN(Cc1ccc(F)cc1)CC2 | – | – | – | – | – | ?
CCCN1C(=O)/C(=C/c2ccc(C)s2)SC1=Nc1ccc(OC)cc1 | – | – | – | – | ? | –
COC(=O)c1ccccc1SCC(=O)Nc1ccc(N2CCOCC2)cc1 | – | – | – | – | – | –
Cc1cccn2c(=O)c3cc(C(=O)NCc4cccnc4)c(=N)n(C(C)C)c3nc12 | ? | – | – | – | – | ?
Cc1cc(N)n(-c2ccc(Cl)cc2)n1 | – | – | – | – | – | –
O=C(CN1CCN(CC(=O)Nc2ccc3c(c2)OC2(CCCCC2)O3)CC1)Nc1cccc(F)c1 | ? | – | – | – | 5.8µM | –
Fc1ccc(CCNc2ncnc3[nH]ncc23)cc1 | – | – | – | 11.6µM | 4.11µM | –
SMILES | MCF10A rereplic | HT1080 IDH1KD tx | HT1080NT lethal | KB-3-1 cytotox | KB-V1 cytotox | SW480 rereplic
O=C(C1CCOCC1)N1CCCC(N2CCN(c3cccc(Cl)c3)CC2)C1 (configuration not stated) | – | – | – | – | – | –
CCN(CC)c1ccc(NC(=O)c2cc(OC)cc(OC)c2)c(C)c1 | 2.06µM | 4.61µM | 3.66µM | 0.92µM | 1.16µM | 4.61µM
CS(=O)(=O)Nc1cccc(C(=O)CC2(O)C(=O)Nc3ccccc32)c1 (configuration not stated) | – | – | – | – | – | –
Cn1nc(C(C)(C)C)cc1C(=O)N1CCCCC1c1cc(C(=O)NCc2ccc(F)cc2)no1 (configuration not stated) | · | ? | – | ? | 4.1µM | ·
Cc1ccc(-n2ncc3c(=O)n(CC(=O)N4CCCc5ccccc54)cnc32)cc1C | ? | – | – | – | 18µM | –
O=C1CCC(C(=O)N2CCCC(C(=O)c3ccc4c5c(cccc35)CC4)C2)=NN1 (configuration not stated) | ? | ? | – | 15µM | – | –
CC(C)CC1(C)NC(=O)N(CC(=O)Nc2ccc(F)c(F)c2F)C1=O (configuration not stated) | – | – | – | – | – | –
CC(=O)c1cccc(NC(=O)Cn2nc(-c3ccc(Cl)cc3)ccc2=O)c1 | 0.58µM | – | – | – | ? | –
Cn1cccc1/C=C1\SC(=Nc2ccc(O)cc2)NC1=O | 0.581µM | 0.731µM | 0.517µM | 0.291µM | – | 0.461µM
CCN(CC)CCCNc1nc(-c2ccccc2)nc2ccccc12 | – | ? | ? | – | – | –
O=C1c2oc3ccccc3c(=O)c2C(c2cccc(Br)c2)N1Cc1ccco1 (configuration not stated) | – | – | – | – | – | –
O=C(O)C1C2CCC(C2)C1C(=O)Nc1ccc(Cl)c(Cl)c1 (configuration not stated) | – | – | – | – | – | –
Cc1ccc([N+](=O)[O-])cc1NC(=S)NC(=O)CC(C)(C)C | – | ? | ? | – | 18µM | –
Cc1ccc(Cl)cc1N1CCN(C(=O)c2cc3c(=O)[nH]c4ccccc4c3n2C)CC1 | 18µM! | – | ? | ? | 7.3µM | –
CCN(CC)CCn1c(NS(=O)(=O)c2ccc(C)cc2)nc2ccccc21 | – | – | – | – | 20.6µM | –
O=C(NCc1ccc2c(c1)OCO2)C1CC(c2ccccc2O)=NO1 (configuration not stated) | ? | – | – | – | – | –
Cn1nc(C(F)(F)F)c2cc(C(=O)Nc3ccc(F)cc3)sc21 | ? | – | – | – | – | –
COC(=O)CSc1ccccc1C(=O)OC | – | – | – | – | – | –
CS(=O)(=O)c1ccc(Cl)c(C(=O)O)c1 | – | ? | – | – | – | –
Fc1ccccc1/C=N/NC(=S)Nc1ccc(Cl)cc1Cl | ? | 3.3µM | 5.2µM | 8.2µM | 1.5µM | 3.3µM
O=C(Nc1cc(Oc2ccc(Cl)cc2)cc([N+](=O)[O-])c1)c1ccco1 | 16.4µM | ? | ? | – | – | –
CCOC(=O)c1c(NC(=O)c2ccc(OC)cc2)sc2c1CCCCC2 | · | · | · | – | – | ·
